About 7,900 targets were measured; listed, in parts, are those with a hit and a random draw of the rest. About 0.6% of all pairs of compound and target were hits. A number with no mark means an inactive call.
How the values were obtained:
Assay in all cases: log2 fold change, soluble protein after heating vs DMSO (PISA); higher = thermal stabilisation; K562 cells, 10 uM, 30 min; active = over 0.2 and 3.5 SD of the protein, either way, in both replicates (recomputed)
saracatinib = compound: CN1CCN(CCOc2cc(OC3CCOCC3)c3c(Nc4c(Cl)ccc5c4OCO5)ncnc3c2)CC1 [saracatinib]
In short: (§1)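 Thermal stability values are relative to control samples and come from duplicates. They are expressed as log2 fold changes. For measurement, K562 cells (2×10^6 cells/mL) received 10 μM compound for 30 min, and aliquots were heated for 3 min over 48°C-58°C, pooled, and extracted at 4°C in PBS with 0.5% NP-40. Soluble protein, the supernatant after 21,000xg for 90 min, was quantified by TMTpro 16plex LC-MS/MS with equalised channel sums.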

sotrastaurin = compound: CN1CCN(c2nc(C3=C(c4c[nH]c5ccccc45)C(=O)NC3=O)c3ccccc3n2)CC1 [sotrastaurin]
In short: as §1

alvocidib = compound: CN1CC[C@H](c2c(O)cc(O)c3c(=O)cc(-c4ccccc4Cl)oc23)[C@H](O)C1 [alvocidib]
In short: as §1

Tubastatin A = compound: CN1CCc2c(c3ccccc3n2Cc2ccc(C(=O)NO)cc2)C1 [Tubastatin A]
In short: as §1

[1] = compound: CNC(=O)C1=CC=CC=C1NC2=NC(=NC=C2Cl)NC3=C(C=C(C=C3)N4CCOCC4)OC
In short: as §1

defactinib = compound: CNC(=O)c1ccc(Nc2ncc(C(F)(F)F)c(NCc3nccnc3N(C)S(C)(=O)=O)n2)cc1 [defactinib]
In short: as §1

rucaparib = compound: CNCc1ccc(-c2[nH]c3cc(F)cc4c3c2CCNC4=O)cc1 [rucaparib]
In short: as §1

[2] = compound: CNc1nc(-c2ccc3c(N)n[nH]c3c2)cc(N2C[C@@H](C(=O)NC3CCCCC3)CC[C@H]2C)n1
In short: as §1

encorafenib = compound: COC(=O)N[C@@H](C)CNc1nccc(-c2cn(C(C)C)nc2-c2cc(Cl)cc(NS(C)(=O)=O)c2F)n1 [encorafenib]
In short: as §1

[3] = compound: COC(=O)[C@H](CCSC)NC(=O)C1=C(C=C(C=C1)NC[C@H](CS)N)C2=CC=CC=C2
In short: as §1

[4] = compound: COC1=CC=C(C=C1)CN2C=CC3=C2C=C(C=C3)C(=O)NO
In short: as §1

filanesib = compound: CON(C)C(=O)N1N=C(c2cc(F)ccc2F)S[C@@]1(CCCN)c1ccccc1 [filanesib]
In short: as §1

zotarolimus = compound: CO[C@H]1C[C@@H]2CC[C@@H](C)[C@@](O)(O2)C(=O)C(=O)N2CCCC[C@H]2C(=O)O[C@H]([C@H](C)C[C@@H]2CC[C@H](n3cnnn3)[C@H](OC)C2)CC(=O)[C@H](C)/C=C(\C)[C@@H](O)[C@@H](OC)C(=O)[C@H](C)C[C@H](C)/C=C/C=C/C=C/1C [zotarolimus]
In short: as §1

idasanutlin = compound: COc1cc(C(=O)O)ccc1NC(=O)[C@@H]1N[C@@H](CC(C)(C)C)[C@](C#N)(c2ccc(Cl)cc2F)[C@H]1c1cccc(Cl)c1F [idasanutlin]
In short: as §1

alisertib = compound: COc1cc(Nc2ncc3c(n2)-c2ccc(Cl)cc2C(c2c(F)cccc2OC)=NC3)ccc1C(=O)O [alisertib]
In short: as §1

[5] = compound: COc1cc2nc(-c3cc(F)ccc3O)nc(N[C@@H]3CNC[C@H]3C(C)(C)O)c2cc1OC
In short: as §1

gefitinib = compound: COc1cc2ncnc(Nc3ccc(F)c(Cl)c3)c2cc1OCCCN1CCOCC1 [gefitinib]
In short: as §1

[6] = compound: COc1cccc2cc(-c3nc([C@H]4CC[C@H](C(=O)O)CC4)n4ncnc(N)c34)[nH]c12
In short: as §1

lapatinib = compound: CS(=O)(=O)CCNCc1ccc(-c2ccc3ncnc(Nc4ccc(OCc5cccc(F)c5)c(Cl)c4)c3c2)o1 [lapatinib]
In short: as §1

pictilisib = compound: CS(=O)(=O)N1CCN(Cc2cc3nc(-c4cccc5[nH]ncc45)nc(N4CCOCC4)c3s2)CC1 [pictilisib]
In short: as §1

Chain of UniProt Q9NSY1 (Q9NSY1 whole entry, looked up): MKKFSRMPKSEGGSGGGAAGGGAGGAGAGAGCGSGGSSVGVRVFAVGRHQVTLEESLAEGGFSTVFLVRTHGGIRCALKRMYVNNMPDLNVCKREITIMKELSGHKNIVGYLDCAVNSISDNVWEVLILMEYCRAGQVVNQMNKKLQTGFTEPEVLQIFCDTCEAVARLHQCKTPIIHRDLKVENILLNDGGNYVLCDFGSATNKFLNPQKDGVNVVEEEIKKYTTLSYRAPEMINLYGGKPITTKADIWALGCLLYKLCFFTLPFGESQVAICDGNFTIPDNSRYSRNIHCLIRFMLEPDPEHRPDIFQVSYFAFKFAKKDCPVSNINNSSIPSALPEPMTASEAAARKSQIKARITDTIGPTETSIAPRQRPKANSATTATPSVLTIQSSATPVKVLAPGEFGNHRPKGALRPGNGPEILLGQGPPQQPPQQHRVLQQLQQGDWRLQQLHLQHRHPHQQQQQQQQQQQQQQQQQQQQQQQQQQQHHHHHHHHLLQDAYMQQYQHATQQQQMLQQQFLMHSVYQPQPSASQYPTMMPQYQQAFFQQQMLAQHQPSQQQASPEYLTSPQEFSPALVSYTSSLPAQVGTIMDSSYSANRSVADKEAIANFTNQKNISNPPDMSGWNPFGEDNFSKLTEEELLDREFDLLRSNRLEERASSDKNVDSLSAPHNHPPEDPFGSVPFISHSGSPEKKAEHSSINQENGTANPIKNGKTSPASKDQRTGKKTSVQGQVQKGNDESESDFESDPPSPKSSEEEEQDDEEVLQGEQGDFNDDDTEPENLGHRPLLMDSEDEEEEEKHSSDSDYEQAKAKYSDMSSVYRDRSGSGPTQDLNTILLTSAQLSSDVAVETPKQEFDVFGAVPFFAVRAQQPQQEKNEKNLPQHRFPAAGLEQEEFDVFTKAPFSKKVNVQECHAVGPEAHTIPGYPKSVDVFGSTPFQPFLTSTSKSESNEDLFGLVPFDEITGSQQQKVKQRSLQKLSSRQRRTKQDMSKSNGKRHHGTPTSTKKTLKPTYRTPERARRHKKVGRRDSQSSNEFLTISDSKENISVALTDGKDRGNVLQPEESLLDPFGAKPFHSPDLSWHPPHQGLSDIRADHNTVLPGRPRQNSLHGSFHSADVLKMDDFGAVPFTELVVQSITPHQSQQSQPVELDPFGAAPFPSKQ
Chain of UniProt Q93084 (Q93084 whole entry, looked up): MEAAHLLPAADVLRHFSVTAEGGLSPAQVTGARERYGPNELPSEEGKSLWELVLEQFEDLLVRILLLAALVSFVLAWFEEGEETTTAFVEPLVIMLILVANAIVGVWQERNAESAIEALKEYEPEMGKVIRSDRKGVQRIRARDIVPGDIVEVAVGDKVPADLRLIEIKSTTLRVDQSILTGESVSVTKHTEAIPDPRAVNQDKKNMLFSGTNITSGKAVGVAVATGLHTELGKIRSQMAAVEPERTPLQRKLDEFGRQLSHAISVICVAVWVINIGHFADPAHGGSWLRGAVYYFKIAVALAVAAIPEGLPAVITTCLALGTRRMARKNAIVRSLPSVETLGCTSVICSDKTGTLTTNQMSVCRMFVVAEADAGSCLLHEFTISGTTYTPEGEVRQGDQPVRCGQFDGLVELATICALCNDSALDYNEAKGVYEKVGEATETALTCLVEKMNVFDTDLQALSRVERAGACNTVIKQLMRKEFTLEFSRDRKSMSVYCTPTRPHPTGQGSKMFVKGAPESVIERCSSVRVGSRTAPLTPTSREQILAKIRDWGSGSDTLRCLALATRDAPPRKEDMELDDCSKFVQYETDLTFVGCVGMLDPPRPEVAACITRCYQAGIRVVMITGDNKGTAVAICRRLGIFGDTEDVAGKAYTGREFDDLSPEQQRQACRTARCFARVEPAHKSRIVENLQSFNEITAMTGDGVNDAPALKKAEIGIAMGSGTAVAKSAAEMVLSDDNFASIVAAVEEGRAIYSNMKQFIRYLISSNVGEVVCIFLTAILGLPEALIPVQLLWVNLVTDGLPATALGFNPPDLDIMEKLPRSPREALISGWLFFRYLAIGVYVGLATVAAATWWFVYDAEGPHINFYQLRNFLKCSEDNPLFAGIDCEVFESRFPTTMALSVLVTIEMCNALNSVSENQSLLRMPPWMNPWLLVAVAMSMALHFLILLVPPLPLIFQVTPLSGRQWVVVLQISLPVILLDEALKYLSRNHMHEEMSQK
Chain of UniProt O95573 (O95573 whole entry, looked up): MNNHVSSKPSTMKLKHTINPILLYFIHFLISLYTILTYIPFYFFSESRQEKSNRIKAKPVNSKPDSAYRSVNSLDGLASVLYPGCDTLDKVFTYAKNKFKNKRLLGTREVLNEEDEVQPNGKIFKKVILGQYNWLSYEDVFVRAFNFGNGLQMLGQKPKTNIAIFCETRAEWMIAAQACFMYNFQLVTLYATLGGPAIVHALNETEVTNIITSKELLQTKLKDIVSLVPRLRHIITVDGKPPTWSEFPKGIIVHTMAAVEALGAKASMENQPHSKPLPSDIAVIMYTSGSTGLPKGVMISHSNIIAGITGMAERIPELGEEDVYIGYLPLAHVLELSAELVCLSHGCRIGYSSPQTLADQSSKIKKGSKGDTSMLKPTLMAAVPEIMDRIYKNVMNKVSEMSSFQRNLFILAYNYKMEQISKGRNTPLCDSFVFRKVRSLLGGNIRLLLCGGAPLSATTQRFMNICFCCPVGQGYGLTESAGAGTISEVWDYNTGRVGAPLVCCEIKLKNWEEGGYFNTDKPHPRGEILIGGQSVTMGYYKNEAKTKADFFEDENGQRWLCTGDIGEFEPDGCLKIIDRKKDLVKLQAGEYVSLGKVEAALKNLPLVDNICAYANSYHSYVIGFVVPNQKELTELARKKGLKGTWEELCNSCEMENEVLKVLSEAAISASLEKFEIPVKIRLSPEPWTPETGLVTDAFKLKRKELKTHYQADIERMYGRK
Chain of UniProt P63010 (P63010 whole entry, looked up): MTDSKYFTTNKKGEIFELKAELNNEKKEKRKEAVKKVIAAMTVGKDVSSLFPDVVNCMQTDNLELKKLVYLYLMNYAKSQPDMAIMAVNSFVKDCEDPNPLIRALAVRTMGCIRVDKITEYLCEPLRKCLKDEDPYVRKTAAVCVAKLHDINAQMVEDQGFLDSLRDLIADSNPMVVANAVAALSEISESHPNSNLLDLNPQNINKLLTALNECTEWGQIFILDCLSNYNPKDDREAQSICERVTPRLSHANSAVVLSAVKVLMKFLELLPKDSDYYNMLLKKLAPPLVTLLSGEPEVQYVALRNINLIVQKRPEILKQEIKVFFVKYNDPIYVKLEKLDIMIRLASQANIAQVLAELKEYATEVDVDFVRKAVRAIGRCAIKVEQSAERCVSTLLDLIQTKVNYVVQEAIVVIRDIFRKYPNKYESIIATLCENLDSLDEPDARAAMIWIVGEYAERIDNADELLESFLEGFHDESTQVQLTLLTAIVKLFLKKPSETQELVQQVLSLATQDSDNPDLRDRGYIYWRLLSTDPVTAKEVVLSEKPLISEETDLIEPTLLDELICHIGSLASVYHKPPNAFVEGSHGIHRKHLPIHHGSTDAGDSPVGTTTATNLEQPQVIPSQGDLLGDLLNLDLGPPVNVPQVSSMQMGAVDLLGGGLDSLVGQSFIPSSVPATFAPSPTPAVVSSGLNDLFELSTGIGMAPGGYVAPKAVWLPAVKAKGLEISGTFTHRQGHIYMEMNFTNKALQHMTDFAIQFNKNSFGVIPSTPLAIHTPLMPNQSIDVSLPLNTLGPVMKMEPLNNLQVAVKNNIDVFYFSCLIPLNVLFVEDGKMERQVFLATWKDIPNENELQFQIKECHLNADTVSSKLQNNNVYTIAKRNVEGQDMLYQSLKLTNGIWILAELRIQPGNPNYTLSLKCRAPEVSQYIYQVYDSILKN
Chain of UniProt P30837 (P30837 whole entry, looked up): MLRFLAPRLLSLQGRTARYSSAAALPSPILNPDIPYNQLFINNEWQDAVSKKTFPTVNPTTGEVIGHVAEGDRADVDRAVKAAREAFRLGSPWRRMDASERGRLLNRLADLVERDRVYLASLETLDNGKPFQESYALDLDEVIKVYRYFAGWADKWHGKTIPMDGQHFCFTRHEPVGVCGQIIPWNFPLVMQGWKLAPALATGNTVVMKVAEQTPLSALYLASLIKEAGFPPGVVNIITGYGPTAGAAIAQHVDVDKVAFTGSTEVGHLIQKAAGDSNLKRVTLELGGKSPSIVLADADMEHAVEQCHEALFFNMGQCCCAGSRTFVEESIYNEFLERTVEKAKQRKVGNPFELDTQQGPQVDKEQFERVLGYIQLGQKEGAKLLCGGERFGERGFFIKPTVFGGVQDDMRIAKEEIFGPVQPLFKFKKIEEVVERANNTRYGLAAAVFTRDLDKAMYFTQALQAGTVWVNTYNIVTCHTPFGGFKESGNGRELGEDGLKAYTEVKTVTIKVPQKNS
Chain of UniProt Q06481 (Q06481 whole entry, looked up): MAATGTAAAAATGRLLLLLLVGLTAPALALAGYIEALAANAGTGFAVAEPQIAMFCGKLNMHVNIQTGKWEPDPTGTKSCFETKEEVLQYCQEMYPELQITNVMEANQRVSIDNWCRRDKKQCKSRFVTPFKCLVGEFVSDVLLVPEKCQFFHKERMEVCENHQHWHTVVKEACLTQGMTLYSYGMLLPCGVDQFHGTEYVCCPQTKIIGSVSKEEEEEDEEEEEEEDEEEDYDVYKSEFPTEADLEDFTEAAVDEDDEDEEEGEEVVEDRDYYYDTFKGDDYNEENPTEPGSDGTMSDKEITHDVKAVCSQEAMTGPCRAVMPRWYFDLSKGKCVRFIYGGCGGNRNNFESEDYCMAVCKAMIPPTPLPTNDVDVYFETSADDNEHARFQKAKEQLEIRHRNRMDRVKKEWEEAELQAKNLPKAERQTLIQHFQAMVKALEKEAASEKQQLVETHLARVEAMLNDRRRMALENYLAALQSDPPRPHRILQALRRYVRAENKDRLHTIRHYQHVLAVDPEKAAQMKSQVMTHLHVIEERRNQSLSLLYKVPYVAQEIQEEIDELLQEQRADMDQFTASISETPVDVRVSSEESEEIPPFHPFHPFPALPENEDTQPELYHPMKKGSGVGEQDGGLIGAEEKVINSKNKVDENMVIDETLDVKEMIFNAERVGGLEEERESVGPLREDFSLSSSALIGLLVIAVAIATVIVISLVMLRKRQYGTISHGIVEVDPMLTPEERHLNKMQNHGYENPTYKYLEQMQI

Row | Target | log2 fold change (saracatinib) | log2 fold change (sotrastaurin) | log2 fold change (alvocidib) | log2 fold change (Tubastatin A) | log2 fold change [1] | log2 fold change (defactinib) | log2 fold change (rucaparib) | log2 fold change [2] | log2 fold change (encorafenib) | log2 fold change [3] | log2 fold change [4] | log2 fold change (filanesib) | log2 fold change (zotarolimus) | log2 fold change (idasanutlin) | log2 fold change (alisertib) | log2 fold change [5] | log2 fold change (gefitinib) | log2 fold change [6] | log2 fold change (lapatinib) | log2 fold change (pictilisib)
1 | ABCB6 (UniProt Q9NP58) | 0.073 | 0.01 | -0.064 | -0.017 | -0.013 | -0.031 | -0.034 | 0.003 | 0.055 | -0.017 | -0.007 | -0.077 | 0.055 | -0.137 | -0.069 | 0.058 | -0.011 | 0.024 | -0.005 | 0.06
2 | ARFGAP1 (UniProt Q8N6T3) | -0.021 | -0.086 | -0.029 | 0.034 | 0.068 | -0.158 | -0.048 | -0.087 | 0.068 | -0.044 | 0.03 | 0.034 | 0.047 | 0.028 | 0.047 | 0 | -0.022 | -0.015 | -0.038 | -0.007
3 | ANAPC2 (UniProt Q9UJX6) | -0.003 | -0.084 | -0.02 | 0.009 | -0.011 | -0.049 | 0.027 | -0.063 | 0.124 | 0.006 | 0.026 | -0.042 | 0.012 | -0.047 | -0.074 | -0.038 | -0.034 | -0.004 | 0.059 | 0.015
4 | BID isoform 2 (UniProt P55957) | 0.008 | 0.04 | -0.018 | 0.076 | -0.053 | -0.031 | 0.033 | -0.017 | -0.011 | -0.032 | 0.045 | 0.016 | 0.08 | 0.016 | -0.045 | -0.006 | 0 | 0.089 | 0.005 | 0.038
5 | BMP2K (UniProt Q9NSY1) | 0.071 | 0.023 | 0.088 | 0.015 | 0.183 | 0.179 | 0.064 | -0.029 | -0.069 | -0.012 | 0.032 | -0.019 | 0.029 | -0.092 | 0 | 0.055 | 0.024 | 0.111 | 0.01 | 0.102
6 | BCCIP isoform 2 (UniProt Q9P287) | -0.004 | -0.044 | 0.031 | -0.036 | 0.013 | -0.019 | 0.087 | -0.005 | 0.037 | -0.024 | -0.059 | 0.05 | -0.002 | -0.021 | 0.024 | 0.021 | 0 | 0.026 | -0.007 | -0.021
7 | AP2B1 isoform 2 (UniProt P63010) | 0.057 | -0.003 | 0.017 | 0.001 | 0.022 | 0.005 | 0.043 | -0.011 | 0.027 | 0.005 | 0.08 | 0.022 | 0.036 | -0.019 | -0.062 | 0.012 | 0.01 | 0.01 | 0.049 | 0.015
8 | APLP2 (UniProt Q06481) | 0.072 | 0.094 | 0.011 | 0.014 | 0.009 | -0.055 | -0.082 | -0.051 | 0.02 | 0.051 | 0.036 | 0.219 (active) | 0.002 | 0.058 | -0.039 | 0.038 | 0.106 | -0.04 | 0.09 | 0.091
9 | ANKZF1 (UniProt Q9H8Y5) | -0.146 | -0.093 | 0.034 | 0.088 | 0.04 | 0.123 | 0.167 | 0.156 | 0.119 | -0.274 | -0.005 | 0.249 | 0.048 | 0.235 | -0.034 | 0.042 | -0.001 | -0.022 | -0.046 | -0.002
10 | ALDH1B1 (UniProt P30837) | -0.015 | 0.001 | -0.093 | 0.014 | 0.002 | -0.055 | -0.015 | 0.062 | 0.013 | -0.042 | 0.051 | -0.1 | 0.029 | -0.122 | -0.045 | -0.009 | 0.091 | 0.075 | -0.003 | 0.062
11 | ARL1 (UniProt P40616) | 0.117 | -0.049 | -0.068 | 0.031 | -0.017 | 0.03 | -0.012 | 0.058 | 0.117 | -0.178 | -0.007 | -0.155 | 0.03 | -0.254 (active) | -0.124 | -0.042 | 0.047 | 0.042 | 0.117 | -0.135
12 | ATP2A3 isoform 2 (UniProt Q93084) | 0.058 | -0.007 | -0.021 | -0.022 | -0.026 | -0.021 | -0.04 | 0.033 | 0.027 | 0.002 | -0.016 | -0.118 | -0.009 | -0.027 | -0.082 | -0.004 | -0.029 | 0.02 | -0.002 | 0.027
13 | AKT1 (UniProt P31749) | -0.163 | -0.25 | -0.043 | 0.111 | 0.317 | -0.062 | 0.038 | -0.24 | -0.003 | -0.025 | -0.001 | 0.001 | 0.059 | -0.134 | -0.07 | 0.1 | 0.025 | -0.224 | 0.135 | 0.216
14 | ACSL3 (UniProt O95573) | 0 | -0.014 | -0.037 | -0.022 | -0.008 | -0.043 | -0.002 | 0.041 | 0.008 | -0.01 | 0.126 | -0.045 | 0.019 | -0.127 | 0.026 | 0.046 | 0.021 | 0.037 | 0 | 0.022
15 | ATL2 (UniProt Q8NHH9) | -0.032 | 0.05 | -0.05 | 0.047 | 0.005 | 0.008 | 0.019 | 0.035 | 0.005 | 0.008 | -0.006 | -0.03 | 0.026 | -0.052 | 0.008 | 0.148 | 0.016 | 0.034 | -0.039 | 0.003
16 | ACACB (UniProt O00763) | -0.166 | -0.383 | 0.033 | 0.087 | -0.083 | 0.016 | 0.291 | 0.228 | 0.089 | -0.137 | -0.019 | 0.258 | 0.132 | -0.042 | -0.168 | 0.039 | -0.02 | -0.371 | 0.068 | 0.038

From the supplement of paper PMC10849652
